Screening results as filed in PubChem.
IL1B secr inh: inflammasome signaling inhibition, IL-1 beta readout; THP-1 LPS/ATP IL-1B secretion, AlphaLISA, 16 h; stronger effect = lower value; activity change, % at 57.5 µM; 4.7% of 360,000 active; AID 743279; in the data active means activity change below about -50%; inconclusive means mostly about -30% to -49%
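THP-1 cells pretreated 1 hr with compounds (up to 57.5 uM final), then stimulated with LPS (250 ng/mL final) plus ATP (1.25 mM final); secreted IL-1B measured by AlphaLISA after 16 hr, decreased signal indicating inhibition.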
HT1080 IDH1KD tx: HT-1080 IDH1 knockdown cell toxicity (counter line) | HT-1080 IDH1 knockdown viability, ATP luminescence, 48 h | Potency, µM (top dose mostly 46.1 µM), for the others: top-dose activity, negative = toxicity, hits mostly cytotoxic | 2% of 360,000 active;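 further: potency means the concentration at half of the fitted maximal effect; 0% = DMSO wells and -100% = cell-free medium wells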
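CellTiter-Glo luminescence after 48 h compound exposure at 37 degrees C of IDH1-knockdown HT-1080 cells in 5% FBS RPMI. %Activity scaled between DMSO wells and cell-free media wells, with curves fitted and assigned curve classes.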
TDP1 cell CPT: growth inhibition of DT40 Tdp1-/-;hTDP1 cells with camptothecin (screen for TDP1 inhibitors); Potency, µM (titrated, usually from 46.2 µM), for inactives: top-dose activity change, negative = growth inhibition, usual class: inhibitors; 12% of 420,000 active; chicken DT40 Tdp1-/-;hTDP1 cells + 20 nM CPT, ATP luminescence, 48 h; further: potency means the concentration at half of the fitted maximal effect; nearly all actives have a fitted effect of over 55% in size
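Chicken DT40 Tdp1-/- cells complemented with human TDP1, 400 cells/well, exposed to compounds plus 20 nM camptothecin for at least 48 h at 37 C; viability read as ATP content by CellTiter-Glo luminescence.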
DT40 TDP1 no CPT: qHTS for Inhibitors of human tyrosyl-DNA phosphodiesterase 1 (TDP1): qHTS in cells in absence of CPT; DT40 Tdp1-/- hTDP1 cells, no CPT, ATP luminescence, 48 h; 15% of 420,000 active; Potency, µM (highest dose often 46.2 µM), inactives show top-dose activity change, negative = growth inhibition, actives largely listed as inhibitors; further: potency means the concentration at half of the fitted maximal effect; nearly all actives have a fitted effect of over 55% in size
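Luminescent ATP content (CellTiter-Glo) served as the growth readout. Knockout chicken DT40 cells expressing human TDP1 were exposed to compounds without camptothecin for a minimum 48 hr at 37 °C.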
HT1080NT lethal: kills 2HG-producing HT-1080-NT fibrosarcoma cells; HT-1080-NT fibrosarcoma viability, CellTiter-Glo ATP luminescence, 48 h; Potency, µM (highest dose often 46.1 µM), for inactives: at the top dose activity, negative = less viability, hits mostly cytotoxic; 1.6% of 360,000 active;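 further: NT is the 2HG producing partner of a matched IDH1 knockdown line; potency means the concentration at half of the fitted maximal effect; 0% = DMSO-treated cells and -100% = media-only wells without cells; nearly all actives have a fitted effect of over 55% in size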
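Viability of the 2HG-overproducing fibrosarcoma line after 48 hours of compound exposure at 37 degrees C was determined by luminescence with CellTiter-Glo, and concentration-effect curves were then fitted and categorized.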
* = called active by the depositor; ? = inconclusive; / = no result shown; [ ] = another dose, or the depositor's remark. Compounds with a hit are over-represented: about 19% of the library has one in this group of screens. Unless noted, the call rests on the fitted dose curve; in most records, active means well fitted curve in the direction sought with a large enough effect; inconclusive means small, poorly fitted or top-dose-only effect, or another doubt; inactive means no such curve, though single readings can be large; an effect the other way counts as inactive or inconclusive. Unless noted, on the % scale 0 is the no-effect control and ±100 the full control effect.

SMILES	IL1B secr inh	HT1080 IDH1KD tx	TDP1 cell CPT	DT40 TDP1 no CPT	HT1080NT lethal
Cc1cccc(C(=O)NCCc2ccccc2)c1	5	19%	-12%	?	-2%
COC(=O)c1sccc1NC(=O)c1cccc(OC)c1	30	-14%	?	21µM*	-13%
COc1ccc(S(=O)(=O)Nc2ccc(-n3cnnn3)cc2)cc1[N+](=O)[O-]	10	0%	-11%	-30%	-15%
Cc1cc(C)c(CSc2nnc(C)n3c2cc2occc23)c(C)c1	/	/	18µM*	21µM*	/
Cc1cccc(C)c1OC(=O)CN1C(=O)c2ccccc2C1=O	11	2%	-5%	-2%	3%
CCCn1c(SCC(=O)Nc2cc(C(=O)O)ccc2C)nc2sc3c(c2c1=O)CCC3	0	4%	?	?	2%
Cc1cccc(CNC(=O)c2cccc(NC(=O)N3CCSc4ncccc43)c2)c1	/	/	15µM*	?	/
COc1cccc(/C=N/n2c(N)c(S(=O)(=O)c3cccs3)c3nc4ccccc4nc32)c1OC	101	7%	7.3µM*	5.8µM*	7%
O=C(C[N+]1(c2ccccc2)CCOCC1)c1ccccc1	/	/	?	-29%	/
CCOC(=O)c1ccccc1NC(=O)Cn1c(=O)n(CCCC(=O)NCc2ccc3c(c2)OCO3)c(=O)c2ccccc21	/	/	-20%	-23%	/
COc1ccc2nc(Cl)c(C=O)c(N3CCOCC3)c2c1	5	-8%	?	15µM*	0%
O=C(Cc1cccs1)Nc1ccccc1-c1nc2ccccc2[nH]1	-5	?	?	?	?
C[C@@H](NC(=O)c1cc2c([nH]c3ccccc32)c(-c2ccccc2)n1)C(=O)O	6	-4%	5%	-16%	8%
Cc1ccccc1-n1c(CSC(=N)N)nc2ccccc2c1=O	0	3%	21µM*	?	9%
O=C(CN1CCN(c2ccccc2O)CC1)Nc1ccc([N+](=O)[O-])cc1Br	6	-23%	?	23µM*	-7%
Cc1cc(Nc2cccc(Cl)c2)nc(NCc2ccccc2)n1	-20	?	5.8µM*	3.7µM*	?
COc1ccc(CNC(=O)C2CCCN(Cc3nc(-c4cccc(C)c4)oc3C)C2)cc1 (centres undefined)	?	-22%	13µM*	13µM*	-21%
COc1ccc(CNc2ncnc3sccc23)cc1	35	23µM*	5.8µM*	4.1µM*	?
CCOCCCNC(=O)CCn1ccc2cc(S(=O)(=O)N3CCCC3)ccc21	0	-1%	-14%	12%	-5%
COc1ccc(CN2CCN(CCCc3ccccc3)C(CCO)C2)cc1OC (centres undefined)	-13	-3%	2%	-22%	2%
O=C(N/N=C/c1ccccc1OCC(=O)N1CCCC1)C(=O)Nc1ccccc1F	-6	0%	-1%	?	7%
CCOC(=O)C1(Cc2cccc(OC)c2)CCCN(C(=O)CSC)C1 (centres undefined)	6	2%	?	?	-2%
O=C(NC(Cc1ccccc1)C(=O)O)/C(=C/c1ccc(F)cc1)NC(=O)c1ccccc1 (centres undefined)	23	11%	-1%	-1%	2%
COc1ccc([C@H]2/C=C\CN(C(=O)C3CC3)[C@@H](C)C(=O)N2Cc2ccc(F)cc2)cc1	23	20%	23µM*	12µM*	9%
CC(C)C[C@H]1COc2cccc(N3CCC[C@H]3CO)c2S(=O)(=O)N1	99	29%	-22%	-20%	14%
SMILES	IL1B secr inh	HT1080 IDH1KD tx	TDP1 cell CPT	DT40 TDP1 no CPT	HT1080NT lethal
Cc1cc(C)cc(C(=O)N2CC(=O)Nc3ccccc32)c1	21	0.52µM*	0.92µM*	0.58µM*	1.2µM*
COc1cc(=O)n2c(c1C(=O)N(C)Cc1nccs1)CCN(Cc1cc3ccccc3s1)CC2	/	/	-107%	?	/
COCCCn1c(=O)c2sccc2n2c(CCCC(=O)NCc3ccc(OC)cc3)nnc12	0	2%	5%	18%	6%
C(=C\c1ccccc1)/CN1CCN(C(c2cccc3ccccc23)c2nnnn2-c2ccc3c(c2)OCCO3)CC1 (centres undefined)	-26	-25%	13µM*	8.2µM*	-24%
O=C(C1CCCCC1)N(Cc1cccnc1)c1nc2c(F)cccc2s1	/	/	21µM*	21µM*	/
Cc1ccc(NC(=O)Cc2nnc(SCC(=O)NC3CCCC3)n2C)c(C)c1	-10	-4%	-7%	-42%	0%
Nc1cc(C(=O)N2CCN(c3ccc([N+](=O)[O-])cc3)CC2)ccc1N1CC2CC(C1)c1cccc(=O)n1C2 (centres undefined)	0	-9%	-5%	-6%	-14%
Cn1c(=O)c([N+](=O)[O-])c(N2CCSCC2)c2ccccc21	-22	-10%	?	?	-10%
CCN(Cc1ccccc1)C(=O)c1cccc(S(=O)(=O)N2CCN(Cc3ccccc3)CC2)c1	-9	-19%	16µM*	26µM*	-1%
CCn1c2ccccc2c2nnc(SCC(=O)NC(CC(C)C)C(=O)OC)nc21 (centres undefined)	-2	-1%	?	?	0%
COc1ccc(Cl)cc1N(C)C(=O)CCc1nc(-c2ccc(C)cc2)no1	-3	1%[9.24 µM]	18µM*	23µM*	-20%
CC1(C)CC2(CC(c3ccccc3)Oc3cc(O)ccc32)NC(=S)N1 (centres undefined)	24	7%	21µM*	21µM*	2%
CC(OC(=O)c1ccccc1Nc1ccc(SC(F)F)cc1)C(N)=O (centres undefined)	-75*	-13%	?	?	-1%
O=C(Cc1c(F)cccc1Cl)OCC(=O)N1CCN(c2ccccc2)CC1	-2	2%	18µM*	?	11%
O=C(Nc1cccc(S(=O)(=O)N2CCCC2)c1)c1ccc(Cl)nc1	7	6.5µM*	4.6µM*	5.8µM*	?
COc1ccc(CNC(=O)C2CCN(c3nc4ccccc4[nH]3)CC2)c(OC)c1	/	/	18µM*	?	/
CCN(CC(=O)Nc1c(C(=O)OC)[nH]c2ccc(Cl)cc12)c1ccc2c(c1)OCO2	-8	-18%	?	26µM*	-21%
NS(=O)(=O)c1ccc(CCNC(=O)Cn2c(=O)c3cccn3c3ccc(F)cc32)cc1	/	/	9%	-15%	/
Nc1c(C(=O)NCc2ccco2)c2nc3ccccc3nc2n1CCc1ccc(F)cc1	-116*	?	21µM*	18µM*	?
